Source: PubChem (Sanford-Burnham Center for Chemical Genomics)
Most compounds without a hit are left out; they make up all but 4% or so of the library.
HIF-2a block = inhibitors of HIF-2a. inhibition, % at 18.8 µM. 0.72% of 360,000 active. AID 624352. 786-0 RCC cells HIF-2a reporter, luciferase luminescence, overnight;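 active means inhibition of the luminescence signal of 40% or more relative to plate controls, in a single-dose primary screen at 18.75 µM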
TWEAK-Fn14 inh = blocks TWEAK-Fn14 interaction in a reporter cell assay; TWEAK-stimulated Fn14 reporter cells, luciferase luminescence, 8 h; inhibition, % at 10 µM; 2% of 360,000 active; in the data active means inhibition above about 50%
Peg3 prom inh-1 = inhibitors of Peg3 promoter; HeLa PEG-Prom luciferase reporter, luminescence, overnight; inhibition, % at 20 µM; 1.7% of 360,000 active;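 active means inhibition of at least 50% at 20 µM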
CF NFkB inh = cystic fibrosis NF-kB activation inhibition; KKLEB NF-kB-GFP reporter, PAF-induced, GFP fluorescence overnight; inhibition, % at 5 µM; 0.86% of 360,000 active; AID 588850;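 active means at least 50% inhibition at 5 µM, scaled per plate between neutral and stimulator controls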;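 further: PAF is a Pseudomonas aeruginosa culture filtrate used as stimulus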
TROY NFkB inh = blocks TROY-dependent signaling in reporter cells. Q293 LMP1-TROYcd NF-kB luciferase reporter, 4 h. inhibition, % at 10 µM. 0.98% of 360,000 active;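 active means compounds whose plate-normalised and pattern-corrected inhibition of the luciferase reporter signal at the single screening dose is 50% or more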
KKLEB tox = counter-screen for CF NF-kB inhibitors: cytotoxicity; KKLEB CF airway cells viability, ATPlite luminescence, overnight; active compounds read low; cells stimulated with P. aeruginosa culture filtrate; activity change (cytotoxicity), % at 5 µM; 0.36% of 360,000 active; AID 602141;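 active means corrected activity change at or below -50% at 5 µM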
Peg3 prom inh-2 = Peg3 promoter inhibition confirmation. inhibition, % at 20 µM. HeLa PEG-Prom luciferase reporter, luminescence, overnight. AID 602417. 84% of 1,300 active. shares compounds with Peg3 prom inh-1;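 active means at 20 µM dose, 40% or more inhibition averaged across four replicates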
Large screens that a line does not name were inactive (follow-up assays come after a bar, where shown).

COc1ccc(-c2ccc(C#N)c(SCC(=O)Nc3sc4c(c3C#N)CCC4)n2)cc1OC	Peg3 prom inh-1 74.7
O=C(NC(=S)Nc1ccccc1N1CCCC1)c1ccccc1Br	none
CC(=O)Nc1ccc(S(=O)(=O)N(Cc2ccco2)Cc2cc3ccccc3[nH]c2=O)cc1	Peg3 prom inh-1 60 | Peg3 prom inh-2 55
NS(=O)(=O)c1ccc(CCNC(=O)c2cc(-c3cccs3)nc3ccccc23)cc1	Peg3 prom inh-1 54 | Peg3 prom inh-2 41
Cc1cc(/N=C/C=C2/N(C)c3ccccc3C2(C)C)n(CCC#N)n1	none
OCCNCc1cc(Br)ccc1OCc1ccc(Cl)cc1Cl	Peg3 prom inh-1 64.9 | Peg3 prom inh-2 62.0
O=S(=O)(c1cccs1)N1CCCCC1	none
CCN1C(=O)C(=Cc2cccc(OC)c2Oc2ccc([N+](=O)[O-])cc2[N+](=O)[O-])SC1=S	TWEAK-Fn14 inh 91, Peg3 prom inh-1 108, CF NFkB inh 88, KKLEB tox -84 | Peg3 prom inh-2 72
O=C(COC(=O)c1cccs1)c1ccc2ccccc2c1	none
COc1ccc(F)cc1CSc1nnnn1-c1ccc(O)cc1	none
COC1=CC(=O)c2c(ccc3ncnc(N)c23)C1=O	HIF-2a block 90.9, TWEAK-Fn14 inh 99.7, Peg3 prom inh-1 92.9, CF NFkB inh 81.6, TROY NFkB inh 53.8, KKLEB tox -89.9 | Peg3 prom inh-2 99.0
Cc1oc2c(C)c3oc(=O)c(CCC(=O)NCCCn4ccnc4)c(C)c3cc2c1C	none
CN(C)c1ccc(C=c2c3ccccc3n3c2cc(-c2ccccc2)[n+]3C)cc1	HIF-2a block 90, TWEAK-Fn14 inh 97, Peg3 prom inh-1 104, TROY NFkB inh 53 | Peg3 prom inh-2 98
O=C(Cc1csc(Nc2nc(=S)[nH]c3ccccc23)n1)NCc1ccccc1Cl	Peg3 prom inh-1 50.9 | Peg3 prom inh-2 44.4
CC1CCCN(C(=O)c2ccc(Br)c(S(=O)(=O)N3CCOCC3)c2)C1 (configuration not stated)	none
COC(=O)CCn1nnc(-c2cccs2)n1	none
CCN1C/C(=C/c2ccc(N3CCOCC3)cc2)C(=O)/C(=C/c2ccc(N3CCOCC3)cc2)C1	HIF-2a block 93.2, Peg3 prom inh-1 101.2 | Peg3 prom inh-2 97.1
Cc1ccnc(NC(=O)c2ccc(OCC3CCCO3)cc2)c1 (configuration not stated)	TWEAK-Fn14 inh 82.7, TROY NFkB inh 56.8
COc1cc(OC)c(OC)cc1/C=C/c1cc(C(=O)O)c2ccccc2n1	none
Cc1c(C)c2ccc(OCC(=O)Nc3ccccn3)c(C)c2oc1=O	HIF-2a block 77.6, TWEAK-Fn14 inh 102.8, Peg3 prom inh-1 93.4, TROY NFkB inh 81.6, KKLEB tox -90.5 | Peg3 prom inh-2 84.4
CC(=O)Nc1ccc(Nc2nc(C)c([N+](=O)[O-])c(Nc3ccccc3)n2)cc1	TWEAK-Fn14 inh 66.6, Peg3 prom inh-1 63.9, TROY NFkB inh 53.2 | Peg3 prom inh-2 56.1
Cc1ccc(C(=O)NCCc2c[nH]c3ccccc23)s1	none
O=S(=O)(c1cccc(NC(=S)N2CCN(c3ccccc3)CC2)c1)C(F)F	none
O=C(CN1C(=O)CC(c2ccco2)Sc2ccccc21)NCC1CCCO1 (configuration not stated)	none
CN(C)CCNC(=O)c1sc2nc(-c3ccccc3)cc(C(F)(F)F)c2c1N	Peg3 prom inh-1 61 | Peg3 prom inh-2 70
O=C(CSc1ccc(Cl)cc1)N/N=C/c1ccc([N+](=O)[O-])o1	none
CC1CCCN(c2ncnc3c2cnn3-c2ccc(Cl)cc2)C1 (configuration not stated)	HIF-2a block 82, TWEAK-Fn14 inh 104, Peg3 prom inh-1 73, TROY NFkB inh 89, KKLEB tox -64 | Peg3 prom inh-2 86
O=C(CN1CCCC1)Nc1ccc(-c2nc3cc(NC(=O)CN4CCCC4)ccc3o2)cc1	Peg3 prom inh-1 71.5, TROY NFkB inh 52.8 | Peg3 prom inh-2 92.3
COc1ccccc1CCNC(=O)c1cc(-c2ccncc2)nc2ccc(Br)cc12	Peg3 prom inh-1 59.8 | Peg3 prom inh-2 inactive
COc1cccc(Nc2nc(C(N)Cc3ccccc3)cs2)n1 (configuration not stated)	Peg3 prom inh-1 89 | Peg3 prom inh-2 96
CC(C)(Oc1ccc(Cl)cc1)C(=O)O/N=C(\N)c1ccncc1	none
CC(C)CC(N)c1csc(Nc2ccc(C(=O)N(C)Cc3ccccc3)cn2)n1 (configuration not stated)	Peg3 prom inh-1 60 | Peg3 prom inh-2 85
CSCCC(NC(=O)c1ccccc1Cl)C(=O)Nc1ccncc1 (configuration not stated)	none
Cc1ccc(C(=O)Nc2nc3ccc(S(C)(=O)=O)cc3s2)s1	none
Cc1cc(NC(c2cccnc2)c2ccc3cccnc3c2O)no1 (configuration not stated)	Peg3 prom inh-1 73.1 (no result: TROY NFkB inh) | Peg3 prom inh-2 69.4
CCOC(=O)/C(=C\c1ccccc1)C(=O)CCN1CCOCC1	Peg3 prom inh-1 97 | Peg3 prom inh-2 86
COc1ccc(Cl)cc1N1C(=O)CN(Cc2cc(OC)c(OC)c(OC)c2)C1=S	none
CC1COC(=C2C(=O)OCC2C)C1 (configuration not stated)	none
CCOc1ccc(OCC(O)CN2CCN(S(=O)(=O)c3cccc(C(F)(F)F)c3)CC2)cc1 (configuration not stated)	none
Oc1cccc(C(Nc2nccs2)c2ccc3cccnc3c2O)c1 (configuration not stated)	Peg3 prom inh-1 55.7 | Peg3 prom inh-2 85.5
Cc1ccc(Cn2c(=N)n(CC(=O)c3ccccc3)c3ccccc32)cc1	Peg3 prom inh-1 92.4 | Peg3 prom inh-2 86.1
CCC1Nc2ncnc(N3CCCCC3)c2N(Cc2ccccc2)C1=O (configuration not stated)	none
CN(C)Cc1csc(NC(=O)Nc2ccccc2Oc2ccccc2)n1	Peg3 prom inh-1 93 | Peg3 prom inh-2 inactive
CC(C)(c1ccccc1)c1ccc(OCC(O)CNC2CCN(Cc3ccccc3)CC2)cc1 (configuration not stated)	Peg3 prom inh-1 107.4 | Peg3 prom inh-2 98.8
Cc1cc(C)cc(NC(=O)CN2CCC(NC(=O)c3cccc(F)c3)CC2)c1	none
CCCOc1ccc(NC(=O)CC2C(=O)N(CC)C(=S)N2CCCN2CCN(Cc3ccccc3)CC2)cc1 (configuration not stated)	Peg3 prom inh-1 76.0 | Peg3 prom inh-2 80.3
COc1cccc(NC(=O)CN(C)C(=O)C23CC4CC(CC(Cl)(C4)C2)C3)c1	none
